Measured values published in the supplement of paper PMC6555819.

Tests used:
Assay in all cases: PBM binding z-score (relative to random genomic background probes); higher = stronger binding; sequences stand for … in GC…GCGATTGACAGCGTAGAATGAAGG
[1] = tested on: FXR:RXRa (NR concentration 270 nM, RXRa partner concentration 90 nM)
Outline: (§1)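 Random background probes are the reference for binding z-scores. These scores derive from regression-normalized fluorescence on custom Agilent 4×180K protein-binding microarrays incubated 1 h with ligand-free nuclear receptor dimers. Binding was detected with antibodies against each partner (one per run).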

[2] = tested on: LXRa:RXRa (NR concentration 270 nM, RXRa partner concentration 90 nM)
Outline: as §1

[3] = tested on: LXRa homodimer (NR concentration 270 nM)
Outline: as §1

[4] = tested on: LXRb:RXRa (NR concentration 270 nM, RXRa partner concentration 90 nM)
Outline: as §1

[5] = tested on: LXRb homodimer (NR concentration 270 nM)
Outline: as §1

[6] = tested on: PPARa:RXRa (NR concentration 270 nM, RXRa partner concentration 90 nM)
Outline: as §1

[7] = tested on: PPARg:RXRa (NR concentration 180 nM, RXRa partner concentration 90 nM)
Outline: as §1

[8] = tested on: PPARg:RXRa 270nM:90nM, anti-RXR (NR concentration 270 nM, RXRa partner concentration 90 nM)
Outline: as §1

[9] = tested on: PPARg:RXRa 30nM:10nM, anti-RXR (NR concentration 30 nM, RXRa partner concentration 10 nM)
Outline: as §1

[10] = tested on: PPARg:RXRa 90nM:30nM, anti-RXR (NR concentration 90 nM, RXRa partner concentration 30 nM)
Outline: as §1

[11] = tested on: PPARg:RXRa DBDmut IVT, anti-RXR (DBD mutation: RXRa K156A/R161A, NR concentration 270 nM, RXRa partner concentration 90 nM)
Outline: as §1

[12] = tested on: PPARg:RXRa IVT, anti-PPARg (NR concentration 270 nM, RXRa partner concentration 90 nM)
Outline: as §1

[13] = tested on: PPARg DBDmut:RXRa IVT, anti-PPARg (DBD mutation: PPARg1 K132A/R137A, NR concentration 270 nM, RXRa partner concentration 90 nM)
Outline: as §1

[14] = tested on: PPARg DBDmut IVT, anti-PPARg (DBD mutation: PPARg1 K132A/R137A, NR concentration 270 nM)
Outline: as §1

[15] = tested on: PPARg homodimer (NR concentration 180 nM)
Outline: as §1

[16] = tested on: PXR:RXRa (NR concentration 270 nM, RXRa partner concentration 90 nM)
Outline: as §1

[17] = tested on: PXR homodimer (NR concentration 270 nM)
Outline: as §1

[18] = tested on: RARa:RXR (NR concentration 270 nM, RXRa partner concentration 90 nM)
Outline: as §1

[19] = tested on: RARa homodimer (NR concentration 270 nM)
Outline: as §1

[20] = tested on: RARb:RXRa (NR concentration 270 nM, RXRa partner concentration 90 nM)
Outline: as §1

Row | Sequence | PBM binding z-score [1] | PBM binding z-score [2] | PBM binding z-score [3] | PBM binding z-score [4] | PBM binding z-score [5] | PBM binding z-score [6] | PBM binding z-score [7] | PBM binding z-score [8] | PBM binding z-score [9] | PBM binding z-score [10] | PBM binding z-score [11] | PBM binding z-score [12] | PBM binding z-score [13] | PBM binding z-score [14] | PBM binding z-score [15] | PBM binding z-score [16] | PBM binding z-score [17] | PBM binding z-score [18] | PBM binding z-score [19] | PBM binding z-score [20]
1 | GCTACCAGGCCATTTGGGTCACTCAATGACGGGC | 0.22 | 0.0663 | -0.549 | 0.301 | -0.419 | 1.57 | 0.923 | 0.744 | -0.356 | 0.658 | 2.04 | 2.77 | 0.125 | -0.407 | -0.0143 | 0.976 | 0.553 | 0.919 | -0.79 | 1.59
2 | CCTTACGGGTCAAGGTTATAGCTCGGGTGGTACG | 5.6 | 3.71 | 0.385 | 3.06 | 0.274 | 5.04 | 4.42 | 4.35 | 1.57 | 3.44 | 2.32 | 3.66 | 0.883 | -0.415 | 1.91 | 3.16 | 0.16 | 3.72 | 0.652 | 4.12
3 | CCGACTGGGGCAAGATTACCATAACGCACAGCCA | -0.454 | -0.432 | -0.473 | -0.425 | -1.17 | -0.0466 | 1.17 | 0.422 | -0.715 | -0.513 | 2.97 | 2.41 | -0.0501 | -0.549 | -0.195 | -0.741 | -0.382 | -0.513 | -0.747 | 0.315
4 | TCTAGCAGGCCAGAGGATCACTCAAGAGGTACGG | -0.551 | -0.271 | -0.763 | -0.773 | -1.43 | -0.206 | 0.826 | 1.2 | 1.53 | 1.43 | 0.493 | -0.268 | -0.802 | -1.11 | -1.15 | -0.557 | -0.932 | -0.354 | -1.38 | -0.18
5 | TCGTGTAGATCAATAGAGGTTAAGAAAGTGCGCT | 0.712 | 3.48 | 0.576 | 1.76 | -0.163 | 1.86 | 0.088 | 1.57 | 2.53 | 2.13 | 1.64 | 0.537 | -0.0229 | -0.0334 | 0.586 | 2.99 | 0.386 | 1.79 | 0.575 | 0.822
6 | CCTACTGGGCCATTCAGATGTCATTGATCATATG | -0.368 | -0.638 | -0.391 | -0.292 | -0.418 | 0.25 | 0.6 | 0.494 | 0.00113 | 0.0703 | 4.47 | 3.44 | -0.00111 | 0.0316 | 0.0941 | -0.564 | -0.799 | -0.682 | -0.198 | 0.127
7 | GATACAGGGTCAGCAAGAGGCCAGAGTATGGAAA | 4.96 | 3.07 | -0.295 | 2.49 | -0.626 | 4.8 | 3.55 | 3.6 | 1.29 | 2.37 | 0.915 | 2.6 | -0.173 | -0.37 | 1.98 | 3.23 | 0.0143 | 4.07 | 0.301 | 4.18
8 | TCATATAGGTAAGACAGGTGAAAGTCGGCATCTA | 1.17 | 1.21 | 0.129 | 0.604 | 0.0128 | 1.49 | 0.925 | 2.42 | 4.15 | 3.3 | 3.27 | 2.39 | 0.585 | 1.03 | 0.477 | 0.625 | 0.645 | 0.925 | 1.31 | 0.61
9 | TAGCCTAGGTTATTCAGGGGCCAGTATAGAAAGC | 0.502 | 1.27 | -0.0903 | 1.24 | 0.216 | 0.523 | 0.241 | -0.0507 | -0.33 | 0.0793 | 0.707 | 0.703 | 0.674 | -0.312 | -0.0619 | 0.0716 | -0.463 | 0.719 | -0.306 | 1.13
10 | ATATGTAGGTTACATCAGGGTCATTCAGGCTATG | 3.26 | 4.84 | 2.29 | 3.97 | 0.66 | 5.17 | 6.84 | 5.54 | 3.17 | 4.87 | 7.19 | 7.69 | 2.46 | 2.26 | 2.46 | 4.24 | 2.65 | 4.06 | 1.01 | 2.77
11 | CGTCAAAGTTCAACTAAGGTACCGTAAAGCACGC | 7.12 | 6.16 | 4.3 | 4.18 | 2.24 | 5.12 | 4.93 | 5.42 | 2.29 | 4.15 | 0.831 | 1.71 | 0.452 | 0.671 | 2.68 | 4.87 | 3.81 | 3.96 | 1.72 | 5.21
12 | CCTCTGAGGACAGAAGGTCAGAGCTGTCCGCTTT | 2.01 | 1.73 | 0.0206 | 1.25 | -0.446 | 2.02 | 0.0496 | 1.3 | -0.534 | 0.582 | 0.612 | 0.36 | -0.397 | -1.71 | 1.53 | 1.95 | -0.313 | 2.59 | -0.25 | 3.44
13 | TTACCAAGGTGAAGGTCGCTGATCCCTCTGTAGA | 1.1 | 0.984 | -0.243 | 0.689 | -1.18 | 2.43 | 2.63 | 4.12 | 1.98 | 3.68 | 1.76 | 3.41 | -0.525 | -0.735 | 0.05 | 0.966 | -0.523 | 1.56 | -0.643 | 2.5
14 | ATACAAAGGTGATCGTGAGGTCGTTGATACTAAC | 2.64 | 2.6 | 0.941 | 1.91 | 0.00532 | 2.76 | 1.87 | 1.95 | 0.554 | 1.27 | 1.15 | 2.15 | 1.05 | 0.894 | 1.53 | 4.07 | 1.38 | 3 | 1.26 | 2.54
